# PubChem BioAssay (NCATS)
# Values joined by “and” are separate entries in the source; they are usually repeats but may differ in a detail not shown here. Identical values can stand only once. A number with no mark means an inactive call. Results filed as inconclusive are left out. Active and inactive are the calls of the source. Unless noted, calls come from the whole dose curve; as a rule, active = well fitted activation curve with a large enough effect; inconclusive = small, poorly fitted or top-dose-only effect; inactive = flat fitted curve, though single readings scatter.
# Assays:
# [1] = S16 Schwann cell PMP22 intronic element beta-lactamase assay (AID 624044; calls by dose curve;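 note: 0% = DMSO and -100% = potassium clavulanate positive control; nearly all actives have a fitted effect of over 15% in size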); settings: S16 rat Schwann cells, PMP22 element beta-lactamase FRET, 24 h; series mostly up to 38.3 µM
# Procedure, shortened: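 Beta-lactamase reporter under a PMP22 intronic regulatory element in stable S16 rat Schwann cells; 24 h compound exposure. 460 nm blue signal normalized between DMSO (0%) and potassium clavulanate, with 535 nm FRET tracking viability; curves classed by r2 and response.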
# [2] = qHTS assay for small molecule agonists of the antioxidant response element (ARE) signaling pathway (AID 651741; active = well fitted activation curve with a large enough effect in the signal ratio; the % refers to the signal ratio; note: potency is the fitted concentration of half-maximal effect; for activation: % of control where 0% means no effect); settings: HepG2 ARE-bla reporter, beta-lactamase FRET ratio, 16 h; series mostly up to 96 µM
# Procedure, shortened: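 Beta-lactamase reporter under ARE control in HepG2 cells, 2,000 per well, was induced by 16 h compound treatment at 37 C. Read-out was fluorescence from LiveBLAzer B/G FRET substrate after 2 h at room temperature.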
# [3] = qHTS assay for environmental chemicals that activate the Aryl hydrocarbon Receptor (AhR) signaling pathway (AID 651777); settings: 1A2-DRE human hepatoma cells, luciferase, 24 h; stronger effect = higher value; note: % of control where 0% means no effect; nearly all actives have a fitted effect of over 15% in size
# Procedure, shortened: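 Induction of CYP1A2 transcription through AhR is detected by luciferase in 1A2-DRE hepatoma cells. Compounds or DMSO act for 24 hr at 37 C before a 30 min One-Glo step at room temperature.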
# [4] = qHTS assay for small molecule activators of the p53 signaling pathway (AID 651743; active = well fitted activation curve with a large enough effect in the signal ratio, not every such curve was filed as active; the % refers to the signal ratio; note: % of control where 0% means no effect); settings: HCT-116 p53RE-bla, beta-lactamase FRET ratio, 16 h; stronger effect = higher value
# Procedure, shortened: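 After 16 hours compound treatment at 37 C, HCT-116 cells stably expressing p53RE-driven beta-lactamase were loaded with LiveBLAzer B/G FRET substrate for 2 hours at room temperature. Fluorescence intensity served as the p53 activation read-out.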
# [5] = qHTS assay for small molecule activators of the nuclear factor-kappa B (NF-kB) signaling pathway (AID 651749; active = well fitted activation curve with a large enough effect in the signal ratio; the % refers to the signal ratio; note: % of control where 0% means no effect); settings: NF-kB-bla ME-180 cells, beta-lactamase FRET ratio, 16 h; stronger effect = higher value
# Procedure, shortened: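 Activation measured after 16 hr compound treatment at 37C, 5% CO2, of 2,000 ME-180 cells/well stably expressing an NF-kB response element–driven beta-lactamase reporter, via FRET-disruption fluorescence.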
# [6] = qHTS assay for small molecule disruptors of the mitochondrial membrane potential - 1 hr assay (AID 651754; calls by dose curve; note: % is set by controls: 0 for no effect and ±100 for the full control effect; nearly all actives have a fitted effect of over 35% in size); settings: series mostly up to 92.2 µM
# Source text: National Center for Advancing Translational Sciences [NCATS]
# NIH Chemical Genomics Center [NCGC]
# National Institutes of Environmental Health Sciences [NIEHS]
# National Toxicology Program [NTP]
# Mitochondrial membrane potential (MMP), one of the parameters for mitochondrial function, is generated by mitochondrial electron transport chain that creates an electrochemical gradient by a series of redox reactions. This gradient drives the synthesis of ATP, a crucial molecule for various cellular processes. Measuring MMP in living cells is commonly used to assess the effect of chemicals on mitochondrial function. […] The dye accumulates in the mitochondria of healthy cells as aggregates, with red fluorescence. The mitochondrial potential collapses and the dye can no longer accumulate in the mitochondria and remains in the cytoplasm in monomers, with green fluorescence.
# 2,000 HepG2 cells in 5 uL/well were dispensed into black, clear-bottom 1536-well plates using a Multidrop Combi (Thermo Scientific) dispenser. The assay plates were incubated overnight at 37C to allow cells to attach to the wells, followed by the transfer of 23 nL compound or DMSO vehicle by a pin tool (Kalypsys). The plates were incubated for 1 hr at 37C and 5% CO2, followed by the addition of 5 uL of 2X Mito-MPS dye (BD Biosciences) into each well using Flying Reagent Dispenser (Aurora Discovery) and then following 30 min incubation at 37C. Fluorescence intensity (490nm excitation and 535nm emission for monomers; and 540nm excitation and 590nm emissions for aggregates) was measured using an Envision plate reader.
# [7] = qHTS assay for small molecule disruptors of the mitochondrial membrane potential - 5 hr assay (AID 651755; calls by dose curve; note: % is set by controls: 0 for no effect and ±100 for the full control effect; nearly all actives have a fitted effect of over 40% in size); settings: JC-1-type ratio dye; series mostly up to 92.2 µM
# Procedure, shortened: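 Membrane-potential dye readout: red aggregate (540 ex/590 em) versus green monomer (490 ex/535 em) fluorescence after 30 min dye loading, following 5 hr compound exposure at 37C of overnight-plated HepG2 cells.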
# [8] = molecular target: Peroxisome proliferator-activated receptor alpha (Homo sapiens) (UniProt Q07869); assay: qHTS assay for small molecule agonists of the peroxisome proliferator-activated receptor alpha (PPARalpha) signaling pathway (AID 651778); settings: PathHunter PPARalpha complementation, chemiluminescence, 6 h; stronger effect = higher value; note: % of control where 0% means no effect
# Sequence of Peroxisome proliferator-activated receptor alpha (Homo sapiens) (Q07869 whole entry, looked up): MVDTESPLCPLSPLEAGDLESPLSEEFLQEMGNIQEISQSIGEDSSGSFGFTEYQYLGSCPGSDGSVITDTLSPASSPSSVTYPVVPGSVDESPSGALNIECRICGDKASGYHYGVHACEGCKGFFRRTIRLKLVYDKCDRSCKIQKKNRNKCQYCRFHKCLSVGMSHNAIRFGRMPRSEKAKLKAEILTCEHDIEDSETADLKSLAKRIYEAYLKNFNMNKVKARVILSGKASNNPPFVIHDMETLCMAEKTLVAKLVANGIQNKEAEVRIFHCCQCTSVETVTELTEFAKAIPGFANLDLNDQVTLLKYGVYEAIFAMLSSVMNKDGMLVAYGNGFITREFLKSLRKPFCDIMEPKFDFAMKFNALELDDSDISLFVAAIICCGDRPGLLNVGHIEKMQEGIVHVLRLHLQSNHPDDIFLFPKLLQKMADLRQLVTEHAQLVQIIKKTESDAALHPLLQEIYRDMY
# Procedure, shortened: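 Chemiluminescence from complemented enzyme reported PPARalpha activation in cells after 6 hr of compound treatment at 37 C. The detection reagent was incubated for 60 min at room temperature, and compounds were scored as agonists.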
# [9] = molecular target: Tumor necrosis factor (Homo sapiens) (UniProt P01375); assay: qHTS assay to identify small molecules that stimulate Tumor Necrosis Factor-alpha (TNF-alpha) secretion (AID 651757; active = well fitted curve in the direction sought with a large enough effect in the signal ratio; the % refers to the signal ratio; note: 0% is about no effect); settings: Human cells, HTRF 665/615 ratio; series mostly up to 92.2 µM
# Sequence of Tumor necrosis factor (Homo sapiens) (P01375 whole entry, looked up): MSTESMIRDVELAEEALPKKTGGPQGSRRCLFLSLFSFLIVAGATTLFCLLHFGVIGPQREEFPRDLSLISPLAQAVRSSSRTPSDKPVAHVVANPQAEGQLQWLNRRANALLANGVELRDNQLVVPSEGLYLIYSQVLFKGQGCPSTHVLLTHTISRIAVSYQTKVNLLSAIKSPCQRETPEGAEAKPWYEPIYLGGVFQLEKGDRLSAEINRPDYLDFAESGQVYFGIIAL
# Procedure, shortened: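 Human monocytic THP-1 cells are plated, treated with compound and held at 37 C for 17 hrs. Labeled anti-TNF-alpha antibody mixture is then added; after 3 hr at room temperature, TR-FRET signal reports secreted TNF-alpha.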
# [10] = qHTS assay to identify small molecules that stimulate interleukin-8 (IL-8) secretion (AID 651758; active = well fitted activation curve with a large enough effect in the signal ratio; the % refers to the signal ratio; note: 0% is about no effect); settings: HTRF ratio (665/615); series mostly up to 92.2 µM
# Procedure, shortened: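 Secreted IL-8 measured homogeneously by TR-FRET (two labelled anti-IL-8 antibodies, 1-3 h at room temperature) after a 16 h, 37 C compound treatment of THP-1 cells at 2000 cells/well.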
smiles,measurement,setting,value
CN(C/C=C/C#CC(C)(C)C)Cc1cccc2ccccc12,outcome,[1],inactive
Cc1cccc(Nc2ccccc2C(=O)O)c1C,Potency,[2],61.1 µM (active)
same,activation,[3],2.22%
OCc1ccc(Cl)cc1Cl,outcome,[1],inactive
Nc1ccc(S(=O)(=O)c2ccc(N)cc2)cc1,outcome,[1],inactive
same,Potency,[2],inactive
same,activation,[4],-4.8% and 0.655%
same,activation,[5],2.3% and -6.03%
same,Potency,[6],inactive
same,Potency,[7],inactive
same,activation,[3],-1.52% and 0.0487%
same,max response,[8],-8.33% and -0.873%
CC(=O)NS(=O)(=O)c1ccc(N)cc1,outcome,[1],inactive
same,activation,[4],-3.02%
same,activation,[5],-0.656%
same,Potency,[6],inactive
same,Potency,[7],inactive
same,outcome,[9],inactive
same,activation,[3],-0.967%
same,max response,[8],-6.08%
CCCC(O)C(CC)CO (stereo unspecified),Potency,[2],inactive
same,activation,[4],1.06%
same,activation,[5],0.969%
same,outcome,[9],inactive
same,outcome,[10],inactive
same,activation,[3],0.804%
same,max response,[8],-4.25%
CC(=O)Nc1cccc(O)c1,Potency,[2],inactive
same,activation,[4],-0.0293%
same,activation,[5],0.693%
same,outcome,[9],inactive
same,activation,[3],2.7%
same,max response,[8],-0.0766%
CCCCCCCCCCCCCCCCCCO,activation,[4],-2.92%
same,activation,[3],0.518%
same,max response,[8],-0.423%
O=C(OOC(=O)c1ccccc1)c1ccccc1,Potency,[2],inactive
same,activation,[4],-0.427%
same,activation,[3],2.82%
same,max response,[8],-3.46%
NC(N)=NCCN1CCCCCCC1,outcome,[1],inactive
Cc1ccc(C(C)C)c(O)c1,Potency,[2],inactive
same,activation,[4],-1.75%
same,activation,[5],-1.79%
same,activation,[3],0.149%
same,max response,[8],-0.976%
